LANA DNA inh: blocks KSHV LANA C-terminal domain binding to DNA | MBP-C-LANA/FAM-LBS DNA binding, fluorescence polarization | inhibition, % at 9 µM | 0.078% of 340,000 active;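 active means highest replicate inhibition at or above 60% at 9 µM, even if other replicates fall short; inactive means all replicates below 60% inhibition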
GLD-1 TGE inh: GLD-1-TGE RNA interaction inhibition (C. elegans); purified GLD-1 + fluorescein TGE RNA, fluorescence polarization; inhibition, % at 5.96 µM; Q17339; 0.44% of 320,000 active;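 active means percent inhibition above a per-plate cutoff, the plate mean of test compounds plus 3 SD, cut at about 30% in these data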
Keap1 Nrf2 FP: inhibitors of human Keap1-Nrf2 protein-protein interaction; Keap1 Kelch-Nrf2 peptide fluorescence polarization, 1536-well; inhibition, % at 9.4 µM; 0.15% of 340,000 active; in the data active means inhibition above about 12%;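 further: human Keap1 Kelch domain with fluorescein labeled Nrf2 9mer peptide probe; higher means more block of Keap1 binding to Nrf2 peptide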
EBV gp42 block: EBV gp42 inhibition; Q1HVG2; Fluorescence polarization binding assay, mP read-out; inhibition, % (tested at 21.74 µM); 0.42% of 220,000 active; in the data active means inhibition above about 50%
Target sequence (Q1HVG2 whole entry, looked up): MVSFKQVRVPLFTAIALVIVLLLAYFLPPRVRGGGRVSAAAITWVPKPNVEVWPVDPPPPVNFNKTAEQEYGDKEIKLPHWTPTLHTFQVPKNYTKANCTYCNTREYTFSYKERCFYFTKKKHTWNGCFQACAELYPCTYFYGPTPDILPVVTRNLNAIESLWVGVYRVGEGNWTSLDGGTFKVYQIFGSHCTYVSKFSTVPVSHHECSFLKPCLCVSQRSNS
LANA-H2B inh: blocks KSHV LANA binding to histone H2A/H2B | Q9QR71 | cell-free LANA-H2A/H2B peptide, fluorescence polarization | inhibition, % (test concentration not listed) | 0.6% of 320,000 active | AID 2629; in the data active means inhibition mostly above about 10%, no sharp cut-off; inactive means mostly below about 6.7%
E coli Lon inh: inhibitors of E. coli Lon protease; P0A9M0; purified E. coli Lon protease, fluorescence polarization; inhibition, % at 7.94 µM; 0.42% of 360,000 active; in the data active means inhibition above about 13%, passing the limit was not always enough
GLD-1 TGE cf: GLD-1 TGE RNA interaction inhibition, confirmation. shares compounds with GLD-1 TGE inh. GLD-1/FL-TGE RNA fluorescence polarization, biochemical. inhibition, % at 5.96 µM. 10% of 550 active. AID 2459;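 active means average inhibition across triplicates above the hit cutoff set in the primary screen, cut at about 32% in these data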
Large screens that a line does not name were inactive (follow-up assays come after a bar, where shown). The list is not random: actives were taken first. Their share in the collection is about 1.5%.

CCCC(=Nc1ccc(N)cc1)C1=C(O)C(C(=O)OC)C(C)(C)CC1=O (stereo unspecified)	GLD-1 TGE inh 32.6 | GLD-1 TGE cf inactive
COc1ccc(NC(=O)CC2(CC(=O)O)CCCC2)cc1	none (no result: EBV gp42 block)
COc1ccc(NC(=O)Cc2ccccc2)cn1	GLD-1 TGE inh 36.0 | GLD-1 TGE cf 35.5
CC(=O)Nc1cccc(Oc2nc(-c3ccccn3)nc3ccccc23)c1	GLD-1 TGE inh 31 | GLD-1 TGE cf inactive
CC(C)/C=C/C(=O)N1CCC(N2CCC(C(=O)NCc3ccccn3)CC2)CC1	GLD-1 TGE inh 34.9 (no result: EBV gp42 block) | GLD-1 TGE cf inactive
O=[N+]([O-])c1cc([N+](=O)[O-])c(Oc2ccc(Br)cc2Br)cc1NN1CCCCC1	GLD-1 TGE inh 100.4 (no result: EBV gp42 block) | GLD-1 TGE cf inactive
CC(=O)C1=C(C)OC(N)=C(C#N)C1c1ccco1 (stereo unspecified)	GLD-1 TGE inh 39 | GLD-1 TGE cf inactive
Nc1c(C(=O)OCC(=O)Nc2cccc([N+](=O)[O-])c2)[nH]c(=O)[nH]c1=O	GLD-1 TGE inh 33 (no result: EBV gp42 block) | GLD-1 TGE cf inactive
CCOc1ccc(/C(O)=C2/C(=O)C(=O)N(c3ccccn3)C2c2ccc(Cl)cc2)c(C)c1 (stereo unspecified)	none (no result: GLD-1 TGE inh, EBV gp42 block)
Cc1cc2cc(OCC(=O)O)ccc2n1C	GLD-1 TGE inh 39 | GLD-1 TGE cf inactive
COc1cc(C(=O)COC(=O)c2c(C)noc2C)cc(OC)c1OC	none (no result: EBV gp42 block)
CCCn1c(SCC(=O)N(CC)CC)nnc1-c1ccncc1	none
CCN(CC)C(=O)CSc1nnc2nnc3cc(C)ccc3n12	GLD-1 TGE inh 42 | GLD-1 TGE cf inactive
CC(=O)Nc1ccc(-c2ccnc3c2CC(C)(C(=O)Nc2cccc(Oc4ccccc4)c2)O3)cc1 (stereo unspecified)	none (no result: LANA DNA inh, GLD-1 TGE inh, Keap1 Nrf2 FP, EBV gp42 block, LANA-H2B inh)
Cc1ccc(NC(=O)CSc2nc(N)cc(=O)[nH]2)cc1S(=O)(=O)N1CCCCCC1	none (no result: EBV gp42 block)
CCc1ccccc1NC1=NCC(=O)N1Cc1ccc(OC)cc1	none
Cc1noc(C)c1S(=O)(=O)N(CC(=O)Nc1ccc2c(c1)OCO2)c1ccc(C(C)C)cc1	none (no result: LANA-H2B inh)
CCOC(=O)CC1=C(C(=O)OCC)C(c2cccnc2)C(C#N)=C(N)O1 (stereo unspecified)	none
COc1cc(C(=O)NC(=S)Nc2ccc([N+](=O)[O-])cc2)cc(OC)c1OC	GLD-1 TGE inh 32 | GLD-1 TGE cf inactive
COc1ccc(CNCCC(c2ccccc2)C2CCOC(C)(C)C2)cc1 (stereo unspecified)	GLD-1 TGE inh 49 | GLD-1 TGE cf inactive
C[C@H](CO)N1C[C@H](C)[C@@H](CN(C)C(=O)Nc2ccc(F)cc2)OCc2cnnn2CCCC1=O	none (no result: LANA DNA inh, GLD-1 TGE inh, Keap1 Nrf2 FP, EBV gp42 block, LANA-H2B inh)
COc1cc(/C=C/C(=O)OCC(=O)N2CCc3ccccc32)cc(OC)c1OC	none (no result: LANA DNA inh, GLD-1 TGE inh, Keap1 Nrf2 FP, EBV gp42 block, LANA-H2B inh)
CCOc1cc(CNC2CCCC2)cc(Cl)c1OCc1ccc(F)cc1	none
Cc1cccc(C)c1OCC(=O)Nc1ccc2c(c1)OCCO2	none (no result: EBV gp42 block)
CN1CCN(CP(=O)(N2CCOCC2)N2CCOCC2)CC1	GLD-1 TGE inh 43 | GLD-1 TGE cf inactive
CCCOc1ccc(F)cc1-c1cc(C(=O)Nc2ccc(C)c(NS(C)(=O)=O)c2)[nH]n1	none (no result: LANA DNA inh, GLD-1 TGE inh, Keap1 Nrf2 FP, EBV gp42 block, LANA-H2B inh)
COc1cc(C2(c3ccc(O)c(OC)c3)C(=O)Nc3c(C)cc(Br)cc32)ccc1O	none (no result: EBV gp42 block)
OC(COc1ccc(CN2CCCCO2)cc1)CN1CCCCC1 (stereo unspecified)	none
Cc1ccc(C(=O)NNC(=O)/C=C\C(=O)O)cc1	GLD-1 TGE inh 79 | GLD-1 TGE cf inactive
C/C(Cc1ccccc1)=N\NC(=O)CNC(=O)c1ccc(F)cc1	none (no result: EBV gp42 block)
O=C(Cc1cn(Cc2cccc(Cl)c2)c2ccccc12)N1CCCC1	GLD-1 TGE inh 53.8 | GLD-1 TGE cf inactive
Cc1nn2c(N)csc2nc1=O	GLD-1 TGE inh 34 (no result: LANA DNA inh, Keap1 Nrf2 FP, E coli Lon inh) | GLD-1 TGE cf inactive
COC(=O)C1=C(C)OC(N)=C(C#N)C1c1ccco1 (stereo unspecified)	none
CN1CCN(C(=S)c2ccc([N+](=O)[O-])cc2)CC1	GLD-1 TGE inh 79 | GLD-1 TGE cf inactive

Compound activity as filed in PubChem BioAssay.
